Measured values: PubChem BioAssay AID1851 (National Center for Advancing Translational Sciences (NCATS), 2009)
Among all 16,000 compounds or so, about 2,600 (16%) were called active. Roughly 20% stayed inconclusive and do not appear here. The call rests on the fitted dose curve; in most records, active means well fitted curve in the direction sought with a large enough effect; inconclusive means small, poorly fitted or top-dose-only effect, or effect the other way; inactive means no such curve, though single readings can be large or run the other way. These entries were drawn from the full list.

The compounds below were run against Cytochrome P450 2D6 (Homo sapiens) (UniProt P10635) (assay: Cytochrome panel assay with activity outcomes). Settings: recombinant CYP, pro-luciferin dealkylation, luminescence, p450-cyp2d6; series mostly up to 57.1 µM; activity, negative = inhibition: at the top concentration.
On the % scale 0 is the no-effect control and ±100 the full control effect.

Sequence of Cytochrome P450 2D6 (Homo sapiens) (P10635 whole entry, looked up): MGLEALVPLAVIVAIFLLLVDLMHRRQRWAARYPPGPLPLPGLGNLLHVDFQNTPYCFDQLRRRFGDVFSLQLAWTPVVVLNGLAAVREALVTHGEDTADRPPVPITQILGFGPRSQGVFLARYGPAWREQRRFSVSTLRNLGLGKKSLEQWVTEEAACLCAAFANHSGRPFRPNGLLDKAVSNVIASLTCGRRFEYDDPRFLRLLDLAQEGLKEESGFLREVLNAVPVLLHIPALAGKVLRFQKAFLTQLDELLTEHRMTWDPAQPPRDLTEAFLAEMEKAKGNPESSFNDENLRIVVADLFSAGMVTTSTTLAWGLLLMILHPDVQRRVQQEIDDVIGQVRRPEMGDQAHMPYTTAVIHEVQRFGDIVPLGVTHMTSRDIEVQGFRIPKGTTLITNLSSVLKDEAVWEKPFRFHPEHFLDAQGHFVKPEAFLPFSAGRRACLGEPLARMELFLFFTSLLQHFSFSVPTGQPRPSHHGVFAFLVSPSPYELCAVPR

activity, negative = inhibition, inactive:
O=c1c(-c2cc(F)cc(F)c2)nc2cnc(N3CCOCC3)nc2n1-c1ccccc1 0.324%, CSc1nnc(-c2sccc2OCc2ccccc2)n1C -13.6%, Clc1ccc(CSc2ncnc3c2ncn3[C@@H]2CCCCO2)cc1 -9.38% [at 11.4 µM], COc1ccc(C(=O)Oc2cc(/C=N/NS(=O)(=O)c3ccc(C)cc3)ccc2OC)cc1 1.92%, N#Cc1c(SCC(N)=O)nsc1SCc1ccccc1Cl 5.4%, CC(=O)NC1(c2ccc(F)cc2)CCN(C(=O)Nc2ccc(F)cc2F)CC1 -3.83%, Oc1cc(CN2COc3ccccc32)c(O)cc1CNC1CCCCC1 -11.4% [at 11.4 µM], O=C(CSc1nc2ccccc2o1)Nc1nc2ccccc2s1 -22.6%, CCn1c(-c2ccc(N(C)C)cc2)nc2ccccc21 -108%, COc1ccccc1-c1ccc2ncnc(N3CCOCC3)c2c1 -15.7%, COc1ccc(-c2nc(CSCC(=O)NCC3CCCO3)c(C)o2)cc1OC (centres undefined) -17.1%, O=C(ON=C1CCN(S(=O)(=O)c2ccccc2)CC1)c1ccccc1 -11.1%, CCOC(=O)C1CCCN(C(=O)/C=C/c2cccc([N+](=O)[O-])c2)C1 (centres undefined) -18.6%, Cc1noc(NS(=O)(=O)c2ccc(N/C=C/C(=O)c3ccc4c(c3)OCO4)cc2)c1C -18%, CCn1c(COc2ccc(C)cc2)nnc1SCc1ccc(C#N)cc1 -22.7%, O=[N+]([O-])c1cccc(/C(=N/N=C/c2ccccc2Br)C23CN4CN(CN(C4)C2)C3)c1 -6.29%, CCN(CC)C(=O)C1=C(C)NC(=S)NC1c1cn(-c2ccccc2)nc1-c1ccc(Cl)cc1 (centres undefined) -7.39%, N[C@@H](Cc1cc(-c2ccc(Cl)cc2Cl)cc(CP(=O)(O)O)c1O)C(=O)O -17.1%, O=C1CC(=O)C(n2cncn2)C(c2cccc(Cl)c2)C1 (centres undefined) -36.4%, O=C(c1cnccn1)N1CCC2(CC1)CN(c1ccccn1)C2 -17.3%, COc1ccc2nc(NC(C)=O)sc2c1 -22%, O=C1NCCc2c1[nH]c1ccccc21 -6%, Cc1cc(C)cc(-n2nnnc2SCC(=O)Nc2nc(-c3ccc(Cl)cc3)cs2)c1 -11.9%, CC(C)C(=O)Nc1cc2c(cc1C(=O)c1ccccc1)OCCO2 -1.98%, NC(=O)C(=O)O 9.07%, CCOC(=O)c1cc2c(=O)n3ccccc3nc2n(CCOC)c1=NC(=O)C(C)(C)C 23.5%, CCOC(=O)CN1N=C(/C=C/c2ccc(C)cc2)CCC1=O -3.19%, Cc1ccc(NC(=S)Nc2ccc(Br)cc2)cc1 -17.6%, Cc1ccc(-n2[nH]c(C)c(C=Nc3ccc4[nH]c(=O)[nH]c4c3)c2=O)cc1C -6.33%, Cc1ccc(S(=O)(=O)N2CCC(C(=O)O)(c3ccccc3)CC2)cc1 7.29% [at 11.4 µM], Cc1ccccc1OCC(=O)Nc1sc(C(=O)Nc2cccc(C)c2C)c(C)c1C#N 24.8%, CC(=O)c1ccc(N2CCC(c3cc(-c4ccc(Cl)cc4)n[nH]3)CC2)c([N+](=O)[O-])c1 -10.3%, O=C(COC(=O)c1cnccn1)NCc1ccccc1 -13.3%, CCCCCc1nc2c(=O)[nH]c3ccccc3c2o1 -9.54%, Nc1ncnc2c1ncn2[C@H]1O[C@@H](C(=O)O)[C@@H](O)[C@H]1O 2.66% [at 11.4 µM], O=C(CNC(=O)c1ccc([N+](=O)[O-])cc1)c1ccccc1 3.96%, COc1ccc(Cc2ccccc2C(=O)O)c2ccccc12 11.8% [at 11.4 µM], O=C(c1cc(Br)ccc1O)c1cc(Br)ccc1O -11.4% [at 11.4 µM], CCN(CC)C(=O)CCNS(=O)(=O)c1ccc(C)cc1 23.4%, COc1ccc(CC(=O)O/N=C(\N)Cc2ccc(OC)cc2)cc1 3%, CC(C)(C)OC(=O)[C@H]([C@@H]1N[C@@H](C(=O)O)C(C)(C)S1)N1C(=O)c2ccccc2C1=O 13.9% [at 11.4 µM], Cc1cccc(C(=O)c2ccccc2C(=O)O)c1O 13.6%

AC50, active:
O=C(NCCNc1ccc([N+](=O)[O-])cc1)c1ccccc1Br 11.2 µM, CC1(C)CO[C@H](CC(=O)O)CN1 0.00631 µM, C=CC[n+]1c(-c2ccc(C)cc2)csc1NNC(=O)Nc1ccccc1 3.16 µM, COc1ccccc1-c1ccc2ncnc(Nc3ccccc3)c2c1 10 µM, Cc1ccc(SCc2ccc(C(=O)NCc3ccncc3)cc2)cc1 0.0447 µM, c1ccc2c[n+](Cc3ccnc4ccccc34)ccc2c1 3.16 µM, O=C(CSc1nnnn1C1CCCC1)Nc1ccc(F)cc1 14.1 µM, CCC/C=C(\CCC)C(NS(=O)(=O)CC12CCC(CC1=O)C2(C)C)c1ccc(C(=O)OC)cc1 (centres undefined) 5.01 µM, CC(C)CC(=O)N1CCN(Cc2cccc(F)c2)CC1 8.91 µM, Cc1cccc(C)c1NC(=O)C(c1ccc(Cl)cc1Cl)N1CCCCC1 (centres undefined) 10 µM, Cc1ccc(NC(=O)c2cc(Cl)nc3ccccc23)cc1 0.178 µM, Cn1c(=N)c(S(=O)(=O)c2ccc(F)cc2)cc2c(=O)n3ccccc3nc21 3.16 µM
